Measured values as given in PubChem BioAssay (NCI).
Compounds without any hit were thinned out: in the full panel of roughly 79,000, 15% have a hit. Activity calls are given as the source filed them. Rule as the data show it: active = growth inhibition above about 70%; inactive = the rest.

How the values were obtained:
[1] = NCI Yeast Anticancer Drug Screen. Data for the rad50 strain (AID 155);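 also: 0% = growth of vehicle-only cultures of the same strain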; settings: S. cerevisiae rad50 strain growth inhibition, active compounds read high
How it was run: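 Genetically altered yeast (DNA repair pathway); compound treatment; growth inhibition vs vehicle ctrl.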

[2] = NCI Yeast Anticancer Drug Screen. Data for the mec2-1 strain (AID 157); settings: S. cerevisiae mec2-1 strain, active compounds read high
How it was run: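 Growth inhibition is read against vehicle-treated controls after compound exposure of the mec2-1 yeast strain, which is defective in DNA damage repair or cell cycle control.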

[3] = NCI Yeast Anticancer Drug Screen. Data for the sgs1 mgt1 strain (AID 161);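 also: 0% = growth of cultures given vehicle only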; settings: S. cerevisiae sgs1 mgt1 strain, active compounds read high
How it was run: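 Yeast cells carrying a defined DNA-repair defect were exposed to test compounds. Growth inhibition was measured relative to vehicle-treated controls.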

[4] = NCI Yeast Anticancer Drug Screen. Data for the cln2 rad14 strain (AID 165);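 also: 0% = growth equal to vehicle treated cultures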; settings: S. cerevisiae cln2 rad14 strain, active compounds read high
How it was run: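 Growth inhibition, relative to vehicle-treated controls, is the read-out. The test organism is a yeast strain with defined genetic alterations, cln2 rad14.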

[5] = NCI Yeast Anticancer Drug Screen. Data for the bub3 strain (AID 167); settings: S. cerevisiae bub3 mutant strain, active compounds read high
How it was run: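 Yeast carrying a defined mutation is treated with each compound, and growth is compared with that of vehicle-exposed cells to give inhibition.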

[6] = NCI Yeast Anticancer Drug Screen. Data for the mlh1 rad18 strain (AID 175); settings: S. cerevisiae mlh1 rad18 strain growth inhibition, active compounds read high
How it was run: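 Cells of a genetically altered yeast strain, deficient in DNA damage repair, were treated with compound. Their growth was then compared with that of vehicle-treated cultures to give inhibition.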

[7] = at 5.0 µM (retest, dose inferred, filed as 0.5)
[8] = at 50.0 µM (retest, dose inferred, filed as 5.0)

Measured: growth inhibition

CCC[CH2][Sn]1([CH2]CCC)[O]CC(CN2CCOCC2)[O]1 (configuration not stated)
inactive: [1]; [7] 27% | [1]; [8] 34% | [2]; [7] 17% | [2]; [8] 35% | [3]; [7] 34% | [3]; [8] 41% | [4]; [7] 26% | [4]; [8] 31% | [5]; [7] 22% | [5]; [8] 27% | [6]; [7] 45% | [6]; [8] 44%
active: [1]; at 50.0 µM 87.7% | [2]; at 50.0 µM 91% | [3]; at 50.0 µM 91% | [4]; at 50.0 µM 88.8% | [5]; at 50.0 µM 90.3% | [6]; at 50.0 µM 88.8%

Cc1sc(Cc2ccccc2)nc1-c1ccc(N=Cc2ccc(N(CCCl)CCCl)cc2)cc1
active: [1]; [8] 95% | [1]; at 50.0 µM 96.2% | [2]; [8] 98% | [2]; at 50.0 µM 93.8% | [3]; [8] 98% | [3]; at 50.0 µM 96% | [4]; [8] 90% | [4]; at 50.0 µM 93.6% | [5]; [8] 96% | [5]; at 50.0 µM 89% | [6]; [8] 97% | [6]; at 50.0 µM 96.2%
inactive: [1]; [7] 20% | [2]; [7] 2% | [3]; [7] -108% | [4]; [7] -1% | [5]; [7] 2% | [6]; [7] 58%

COc1ccc(NN=O)nc1
inactive: [1]; [7] 21% | [1]; [8] 16% | [1]; at 50.0 µM 31.9% | [2]; [7] 8% | [2]; [8] 17% | [2]; at 50.0 µM -2.2% | [3]; [7] 18% | [3]; [8] 23% | [3]; at 50.0 µM -20.9% | [4]; [7] 7% | [4]; [8] 24% | [4]; at 50.0 µM -18.6% | [5]; [7] 20% | [5]; [8] 22% | [5]; at 50.0 µM -22.4% | [6]; [7] 20% | [6]; [8] 29% | [6]; at 50.0 µM 3.95%

CCN(CC)C(=S)[S-].CCN(CC)C(=S)[S-].O=C(O)CC([S-])C(=O)O.[Fe+3] (configuration not stated)
active: [1]; [8] 98% | [2]; [8] 99% | [3]; [8] 99% | [3]; at 50.0 µM 76.8% | [4]; [8] 98% | [5]; [8] 98% | [6]; [8] 98% | [6]; at 50.0 µM 87.2%
inactive: [1]; [7] 4% | [1]; at 50.0 µM 61.8% | [2]; [7] 9% | [2]; at 50.0 µM 55.8% | [3]; [7] 35% | [4]; [7] 30% | [4]; at 50.0 µM 43.8% | [5]; [7] -1% | [5]; at 50.0 µM 45.7% | [6]; [7] 38%

[I][Hg][CH2]C1OCCOC1[CH2][Hg][I] (configuration not stated)
inactive: [1]; [7] 1% | [1]; [8] 3% | [2]; [7] -39% | [2]; [8] 2% | [3]; [7] -1% | [3]; [8] 2% | [4]; [7] -2% | [4]; [8] 4% | [5]; [7] -8% | [5]; [8] -6% | [6]; [7] -1% | [6]; [8] 3%
active: [1]; at 50.0 µM 99.5% | [2]; at 50.0 µM 99.7% | [3]; at 50.0 µM 99.5% | [4]; at 50.0 µM 99.2% | [5]; at 50.0 µM 99.5% | [6]; at 50.0 µM 99.2%

CC(C)=CCC/C(C)=C/CC/C(C)=C/Cc1c(O)c2ccccc2oc1=O
active: [1]; [8] 94% | [1]; at 50.0 µM 89% | [2]; [8] 97% | [2]; at 50.0 µM 91.5% | [3]; [8] 95% | [3]; at 50.0 µM 89.7% | [4]; [8] 96% | [4]; at 50.0 µM 89.2% | [5]; [8] 95% | [5]; at 50.0 µM 88.3% | [6]; [8] 98% | [6]; at 50.0 µM 89.2%
inactive: [1]; [7] 16% | [2]; [7] 5% | [3]; [7] 7% | [4]; [7] 29% | [5]; [7] -11% | [6]; [7] -21%

COc1ccc(CN2CCCN(Cc3ccc(OC)cc3OC)C2c2ccc(N(CCCl)CCCl)cc2)c(OC)c1
inactive: [1]; [7] 2% | [1]; [8] 49% | [2]; [7] -9% | [2]; [8] 8% | [2]; at 50.0 µM 22.8% | [3]; [7] -5% | [3]; [8] 42% | [3]; at 50.0 µM 60.8% | [4]; [7] -8% | [4]; [8] 43% | [4]; at 50.0 µM 30.3% | [5]; [7] -8% | [5]; [8] -3% | [5]; at 50.0 µM 5.25% | [6]; [7] 55% | [6]; at 50.0 µM 53.9%
active: [1]; at 50.0 µM 71% | [6]; [8] 95%

Cc1cc(N(CCCl)CCCl)ccc1CN1CCCN(Cc2ccc(N(CCCl)CCCl)cc2C)C1c1ccc(N(CCCl)CCCl)cc1
active: [1]; [8] 97% | [2]; [8] 99% | [3]; [8] 98% | [3]; at 50.0 µM 86.8% | [4]; [8] 98% | [5]; [8] 88% | [6]; [8] 97% | [6]; at 50.0 µM 97.2%
inactive: [1]; [7] 11% | [1]; at 50.0 µM 66.2% | [2]; [7] 1% | [2]; at 50.0 µM 21.6% | [3]; [7] 3% | [4]; [7] -3% | [4]; at 50.0 µM 21.4% | [5]; [7] 5% | [5]; at 50.0 µM 30.8% | [6]; [7] 33%

C/C(CC(=O)Nc1ccc([N+](=O)[O-])cc1)=N\Nc1ccc([N+](=O)[O-])cc1[N+](=O)[O-]
active: [1]; [7] 76% | [1]; at 50.0 µM 72%
inactive: [1]; [8] 45% | [2]; [7] 48% | [2]; [8] 47% | [2]; at 50.0 µM 15.9% | [3]; [7] 48% | [3]; [8] 40% | [3]; at 50.0 µM 7.6% | [4]; [7] 33% | [4]; [8] 53% | [4]; at 50.0 µM -33.9% | [5]; [7] 17% | [5]; [8] 34% | [5]; at 50.0 µM 32.5% | [6]; [7] 67% | [6]; [8] 36% | [6]; at 50.0 µM 61.9%
